# Test results as given in PubChem BioAssay.
# Unmarked numbers belong to inactive results. How the calls were made is not given here.
# Biological target: Pantothenate synthetase (Mycobacterium tuberculosis (strain ATCC 25618 / H37Rv)) (UniProt P9WIL5)
# Assay: Recombinant Mtb pantothenate synthetase (PanC) inhibitors, coupled enzyme, confirmatory (AID 375);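 further: 0% = full reaction with vehicle and 100% = no enzyme background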
# Settings: coupled enzyme assay; at 10 µM, stronger effect = higher value
# Chain of Pantothenate synthetase (Mycobacterium tuberculosis (strain ATCC 25618 / H37Rv)) (P9WIL5 whole entry, looked up): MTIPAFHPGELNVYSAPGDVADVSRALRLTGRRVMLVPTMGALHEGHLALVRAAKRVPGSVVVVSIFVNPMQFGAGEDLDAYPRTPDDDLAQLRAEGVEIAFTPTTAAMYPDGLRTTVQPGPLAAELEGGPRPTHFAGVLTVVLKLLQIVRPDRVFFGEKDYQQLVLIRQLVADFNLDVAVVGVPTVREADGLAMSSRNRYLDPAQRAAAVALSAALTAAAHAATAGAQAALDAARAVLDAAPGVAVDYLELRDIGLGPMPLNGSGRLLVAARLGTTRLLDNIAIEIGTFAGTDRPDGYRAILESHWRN
row,Compound,inhibition
1,COc1ccc(C2=NO[C@@H]3C(=O)N(c4cccc(C)c4C)C(=O)[C@H]23)cc1OC,1%
2,Cc1ccc(Cn2nnc3c(=O)n(CC(=O)NCC4CCCO4)cnc32)cc1 (stereo not given),0%
3,O=C(O)CC(NC(=O)c1ccccc1NC(=O)c1ccccc1)C(=O)O (stereo not given),0%
4,Cc1ccc(S(=O)(=O)N[C@@H](C)C(=O)N2CCC(C(=O)N3CCC[C@H]3C(=O)O)CC2)cc1,0%
5,CCOc1ccccc1-n1c(SCC(=O)NCc2ccco2)nnc1-c1ccncc1,1%
6,OCc1nc2ccccc2n1CC(O)Cn1ccc2ccccc21 (stereo not given),1%
7,CC(c1ccco1)N(C(=O)c1ccc(S(=O)(=O)N2CCCCC2)cc1)c1ccccn1 (stereo not given),2%
8,Cc1cccc(NC(=O)C2CCCN2C(=O)OCC(C)C)c1C (stereo not given),0%
9,COc1ccccc1NC(=O)c1cc2n(n1)C(C(F)(F)F)CC(c1ccc3c(c1)OCO3)N2 (stereo not given),0%
10,CCN(CCNC(=O)CS(=O)(=O)Cc1nc(-c2cccc(OC)c2)oc1C)c1ccccc1,0%
11,CC1(C)CC(=O)C(CC(=O)NC(=O)NCc2ccccc2)=C(O)C1,0%
12,CC(C)OC(=O)CN1C(=O)C(C)(C)Oc2ccc(C(=O)NC3CC3)cc21,0%
13,COc1ccc(C/C(O)=C(\C#N)c2nc3ccccc3s2)cc1,4%
14,CCCN1CCC(NC(=O)Nc2ccc(OC)c(OC)c2)CC1,0%
15,CC(C)(C)NC(=O)CN(Cc1cccs1)C(=O)c1csnn1,0%
16,CCN1C(=O)c2ccccc2S(=O)c2ccc(C(=O)NC3CC3)cc21 (stereo not given),6%
17,Clc1ccc(Cl)c(-c2nn3c(Cn4cnc5ccccc54)nnc3s2)c1,0%
18,Cc1ccc(NC(=O)CN(C)S(=O)(=O)c2cccc3nsnc23)cc1Cl,1%
19,CC1NC2(C(=O)N(Cc3ccccc3)c3ccccc32)C2C(=O)N(c3ccccc3)C(=O)C12 (stereo not given),0%
20,Cn1nnnc1SCC(=O)N1CCN(c2cccc(Cl)c2)CC1,2%

row,Compound,inhibition
1,COc1ccc(CNc2oc(-c3cccc4ccccc34)nc2C#N)cc1,0%
2,Cc1ccsc1C(C(=O)NC1CCCCC1)N(C(=O)Cc1cccs1)C1CC1 (stereo not given),0%
3,O=C(Cc1ccccc1)Nc1nnc(-c2cccs2)s1,0%
4,COc1ccc2c(c1)C(C)=CC(C)(C)N2C(=O)CSc1nnc(-c2ccc(C)cc2)o1,0%
5,CCOC(=O)C1=C(CSc2nc(C)cc(C)c2C#N)OC(N)=C(C#N)C1c1cccs1 (stereo not given),2%
6,Cc1ccc(S(=O)(=O)N2CCC(C(=O)NCCN3CCCCCC3)CC2)cc1,0%
7,Cc1cc(C)cc(Nc2ncc3c(n2)CC(c2ccco2)CC3=O)c1 (stereo not given),3%
8,CCCC(C)c1nnc(NC(=O)C2CCCO2)s1 (stereo not given),0%
9,CCOC(=O)C(C)Sc1nc2c(cnn2-c2ccc(C)cc2)c(=O)[nH]1 (stereo not given),5%
10,COc1ccc(-n2ncc3c(NCc4ccc5c(c4)OCO5)ncnc32)cc1,0%
11,Cc1nc(SCC#N)c2c(C)c(C)sc2n1,0%
12,Cc1ncoc1C(=O)Nc1cccc(Cl)c1C,1%
13,Cc1cccc2cc(CN(CC3CCCO3)C(=O)c3cnccn3)c(=O)[nH]c12 (stereo not given),0%
14,COC(=O)C1CCN(C(=O)CSc2nnc(-c3ccncc3)o2)CC1,0%
15,Cc1nnc(SCC(=O)Nc2sc3c(c2C#N)CCCC3)[nH]c1=O,0%
16,COC(=O)C1(C(F)(F)F)N=C2Sc3ccccc3N2C(N2CCOCC2)=N1 (stereo not given),0%
17,Cc1ccc(S(=O)(=O)N2CCCC2C(=O)OCc2ccco2)cc1 (stereo not given),5%
18,CC(c1ccccc1)N1C(=O)c2ccc(C(=O)NCc3ccco3)cc2C1=O (stereo not given),1%
19,O=C(c1ccc(CNc2c(N3CCCC3)c(=O)c2=O)cc1)N1CCc2ccccc2C1,1%
20,CCOc1cc(N2CCOCC2)c(OCC)cc1NC(=O)CSc1cccc[n+]1[O-],3%
